# L3MBTL1 inh = blocks human L3MBTL1; Q9Y468; AlphaScreen L3MBTL1–H3K9me1 peptide binding; Potency, µM (top dose mostly 57.1 µM), without a hit: top-dose activity, negative = inhibition, hits mostly inhibitors; 230,000 tested, 0.66% active; also: % is scaled to controls: 0 for no effect and ±100 for the full control effect; nearly all actives have a fitted effect of over 60% in size
#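 L3MBTL1 (50 nM) pre-complexed 30 min with biotinylated H3(1-15)K9me1 peptide (75 nM), then compounds added for 30 min at room temperature; AlphaScreen streptavidin donor/nickel chelate acceptor beads (10 ug/mL final) read after 30 min dark incubation.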
# Sfp PPTase inh = Sfp phosphopantetheinyl transferase inhibition | Q9F4F7 | Biochemical Sfp PPTase activity, qHTS | Potency, µM, without a hit: largest response in the series, negative = inhibition, actives largely listed as inhibitors | 310,000 tested, 3.5% active;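 also: the enzyme is Sfp with the accession as filed and its product quenches rhodamine fluorescence; 0% = enzyme reaction without inhibitor and -100% = no enzyme wells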
#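 Buffer: 50 mM Hepes-Na pH 7.6, 10 mM MgCl2, 0.01% Nonidet P-40, 0.01% BSA. Enzyme 15 nM, pre-exposed to compound 15 min; substrates then added and fluorescence change tracked over 30 min.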
# G9a inh = inhibitors of human histone lysine methyltransferase G9a | Q96KQ7 | G9a H3K9 monomethylation, AlphaScreen, 2 h | Potency, µM (titrated, usually from 102 µM), without a hit: at the highest dose activity, negative = inhibition, actives largely listed as inhibitors | 350,000 tested, 8.8% active; also: % is scaled to controls: 0 for no effect and ±100 for the full control effect; nearly all actives have a fitted effect of over 75% in size
#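 AlphaScreen read-out: biotin-H3K9 peptide (500 nM) methylation by 20 nM enzyme with 20 uM SAM, 2 h at room temperature after 15 min compound preincubation; anti-monomethyl H3K9 antibody plus donor/acceptor beads, 10 min dark.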
# JMJD2A Tudor inh = JMJD2A Tudor domain (human) inhibition | O75164 | AlphaScreen JMJD2A-Tudor / H3K4me3 peptide binding | Potency, µM (highest dose often 114 µM), for the others: at the top dose activity change, negative = inhibition, actives largely listed as inhibitors | 390,000 tested, 4.4% active | AID 504339; also: % is scaled to controls: 0 for no effect and ±100 for the full control effect; nearly all actives have a fitted effect of over 50% in size
# Target sequence (O75164 whole entry, looked up, the tested form may be a part): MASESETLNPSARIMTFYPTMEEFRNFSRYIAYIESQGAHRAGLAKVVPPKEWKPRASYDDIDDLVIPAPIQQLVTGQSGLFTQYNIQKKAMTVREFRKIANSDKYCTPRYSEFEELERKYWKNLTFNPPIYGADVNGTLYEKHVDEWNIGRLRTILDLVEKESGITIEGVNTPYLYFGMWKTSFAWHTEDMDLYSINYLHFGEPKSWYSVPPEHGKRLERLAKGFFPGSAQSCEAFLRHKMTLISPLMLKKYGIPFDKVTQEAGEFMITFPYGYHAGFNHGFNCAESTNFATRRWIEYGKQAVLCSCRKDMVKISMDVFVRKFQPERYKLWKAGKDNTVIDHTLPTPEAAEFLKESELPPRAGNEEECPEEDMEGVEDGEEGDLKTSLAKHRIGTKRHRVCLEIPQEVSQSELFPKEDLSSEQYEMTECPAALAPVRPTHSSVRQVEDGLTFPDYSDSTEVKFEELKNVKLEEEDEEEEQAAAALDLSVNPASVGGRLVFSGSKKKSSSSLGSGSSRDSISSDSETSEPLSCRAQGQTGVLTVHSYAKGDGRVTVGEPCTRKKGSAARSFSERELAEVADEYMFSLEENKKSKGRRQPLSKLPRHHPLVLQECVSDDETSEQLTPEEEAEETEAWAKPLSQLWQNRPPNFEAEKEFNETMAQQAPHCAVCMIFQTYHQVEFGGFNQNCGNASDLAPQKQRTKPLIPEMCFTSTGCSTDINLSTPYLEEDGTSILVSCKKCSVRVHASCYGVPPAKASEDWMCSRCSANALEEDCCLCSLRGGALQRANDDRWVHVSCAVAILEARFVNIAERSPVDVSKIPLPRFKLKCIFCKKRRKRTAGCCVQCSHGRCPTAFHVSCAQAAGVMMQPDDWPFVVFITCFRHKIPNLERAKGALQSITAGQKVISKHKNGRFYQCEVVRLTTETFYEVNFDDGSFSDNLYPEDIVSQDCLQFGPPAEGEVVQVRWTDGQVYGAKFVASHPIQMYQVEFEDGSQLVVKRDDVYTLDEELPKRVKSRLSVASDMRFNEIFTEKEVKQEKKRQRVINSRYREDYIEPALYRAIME
# HP1b chromo inh = HP1-beta chromodomain-methylated histone interaction inhibition; AID 540317; AlphaScreen HP1-beta / biotin-H3K9me3 peptide binding; 390,000 tested, 0.56% active; P83916; Potency, µM (series often up to 114 µM), for inactives: top-dose activity change, negative = inhibition, usual class: inhibitors; also: nearly all actives have a fitted effect of over 70% in size
#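 Compound inhibition of the preformed complex between 50 nM HP1-beta and 50 nM biotinylated H3K9me3 peptide was read by AlphaScreen. Buffer was PBS pH 7.4 with 0.01% Tween-20. Incubations ran 30 min at room temperature, with 10 ug/mL donor/acceptor beads.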
# BAZ2B block = BAZ2B (human) inhibition; Q9UIF8; AlphaScreen BAZ2B-H3K14Ac peptide displacement; Potency, µM (highest dose often 114 µM), without a hit: top-dose activity change, negative = inhibition, hits mostly inhibitors; 360,000 tested, 4.4% active; AID 504333; also: % is scaled to controls: 0 for no effect and ±100 for the full control effect; nearly all actives have a fitted effect of over 60% in size
#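 AlphaScreen displacement of biotin-H3(5-23)K14Ac peptide (50 nM final) from BAZ2B (50 nM final) in PBS pH 7.4, 0.01% Tween-20; complex preformed 30 min RT, then compounds (top 110 uM) 30 min RT, beads 20 min dark.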
# The depositor's hits bear a star; ? = inconclusive; / = not tested or not shown; ! = not active in a repeat; [ ] = another dose, or the depositor's remark. Rows were chosen to be rich in hits. Some 12% of all compounds tested hit in one or more screens of this group. Calls follow the shape of the dose curve; as a rule, active = well fitted curve in the direction sought with a large enough effect; inconclusive = small, poorly fitted or top-dose-only effect, or another doubt; inactive = no such curve, though single readings can be large; an effect the other way counts as inactive or inconclusive. Potency is read from the fitted curve at half-maximal effect.
SMILES,L3MBTL1 inh,Sfp PPTase inh,G9a inh,JMJD2A Tudor inh,HP1b chromo inh,BAZ2B block
COc1ccc(CNC(=O)CSc2ncc3c(n2)-c2ccc(Cl)cc2N(Cc2ccc(F)cc2)S3(=O)=O)cc1OC,/,/,24%[59 µM],-4%,35%,17%
CN(CCNC(=O)c1cccc(N2CCCC2=O)c1)Cc1ccccc1,/,1%,-15%,-14%,64%,12%
CC(C)c1ccc(NC(=O)CSC2=Nc3ccccc3C3=NC(CC(=O)NCc4ccco4)C(=O)N23)cc1 (stereo unspecified),/,/,2%[59 µM],?,-5%,?
CCOc1ccccc1NC(=S)N1CCN(c2ccc(OC)cc2)CC1,-14%,11%,?,?,14%,?
CCOC(=O)Cc1csc(NC(=S)NC(=O)c2ccc(C)cc2)n1,3%,-12%,12%,-15%,43%,5%
Cc1cccc(NC(=O)C2CCCN(c3nnc(-n4c(C)ccc4C)s3)C2)c1C (stereo unspecified),/,/,-1%[59 µM],-19%,4%,-4%
Cc1c(Cl)cccc1-n1nc(C)c2c(C)cc(=O)n(CC(=O)N3CCCc4ccccc43)c21,/,/,3%[59 µM],-23%,15%,-14%
C=CCOc1ccc(/C=C2\SC(=S)N(NS(=O)(=O)c3ccc(C)cc3)C2=O)cc1,/,-3%,15%[2.33 µM],50µM*,?,40µM*
COc1ccc(CCNC(=O)CCCn2c(=O)c3ccccc3n(Cc3ccccc3)c2=O)cc1OC,/,/,-37%[59 µM],-16%,11%,-37%
Cc1ccc(C)c(S(=O)(=O)N/N=C/c2ccc(C(=O)O)cc2)c1,7%,1%,35µM*,-12%,26%,0%
Cc1ccc(NC(=O)N2CC3CCCN3c3ccccc32)cc1C (stereo unspecified),/,/,10µM*,50µM*,?,25µM*
CNC(=S)N(CCc1c(C)[nH]c2ccc(C)cc12)Cc1cccnc1,-8%,5%,79µM*,-28%,9%,?
COc1ccc(N2CCN(C(c3ccc(C)cc3)c3nnnn3C(C)(C)C)CC2)cc1 (stereo unspecified),/,/,/,50µM*,-19%,/
COc1cccc(-c2nc(N3CCC(C)CC3)c3ccccc3n2)c1O,-4%,?,35µM*,56µM*,-44%,?
COc1cccc(C(=O)/C(C#N)=N/Nc2cccc(-c3ccnc(C)n3)c2)c1,-23%,-8%,50µM*,?,-1%,?
Cc1ccccc1C(=O)NC(=S)Nc1ccccc1C(=O)O,10%,?,20µM*,-10%,-20%,-19%
Cc1cc(N=Nc2c(O)c3ccccc3[nH]c2=O)ccc1N=Nc1ccc(C(=O)N(C)C)cc1,/,-11%,79µM*,?,13%,?
CCN(CC)c1ccc(NS(=O)(=O)c2ccc3c(c2)CCCN3C(C)=O)c(C)c1,/,/,11µM*,50µM*,-5%[57 µM],40µM*
CCCc1cc(C(=O)Nc2sc3c(c2C#N)CCC3)no1,-12%,50µM*,40µM*,-4%,-11%,1%
CCOC(=O)C1(C)NC(c2ccc(N(C)C)cc2)C2C(=O)N(c3ccc(OC)cc3)C(=O)C21 (stereo unspecified),4%,20%,-11%,-20%,13%,4%
Cc1ccc(N(CC(=O)NCCc2ccccc2C)S(=O)(=O)N(C)C)cc1,/,/,-38%[59 µM],-8%,45%,-4%
CCN(CC)CCN1C(=O)C(O)=C(C(=O)c2ccc(C)o2)C1c1ccccn1 (stereo unspecified),/,/,/,-25%,31%,/
O=C(NC(=S)Nc1ccc(Cc2ccncc2)cc1)c1ccccc1,-24%,-14%,?,-34%,?,?
CC1(C)OC(c2ccccc2)=C/C(=C/C=C2C(=O)c3ccccc3C2=O)O1,/,-6%,2.5µM*,3.2µM*,?,1.4µM*
CCc1cc(C(=O)Nc2cnn(Cc3ccccc3C)c2)no1,/,/,?,-6%,31%,1%
SMILES,L3MBTL1 inh,Sfp PPTase inh,G9a inh,JMJD2A Tudor inh,HP1b chromo inh,BAZ2B block
CC(Sc1nnc(N)s1)C(=O)c1c(N)n(C)c(=O)n(C)c1=O (stereo unspecified),0%,/,50µM*,-10%,8%,7%
O=C(CN1C(=O)/C(=C/c2ccco2)SC1=S)Nc1ccc(C(=O)O)c(O)c1,/,50µM*,/,-11%,30%,28µM*
CCOc1cc(/C=C/C(=O)c2ccc(OC)c(CN3CCOCC3)c2)cc(Br)c1O,/,-1%,45µM*,?,-37%,?
CNC(=O)c1ccc(-c2sc3nc(N4CCOCC4)c4c(c3c2N)CC(C)(C)OC4)o1,51%,79µM*,7%[0.501 µM],-3%,39%,?
Cc1ccc(-n2ncc3c(N(C)Cc4ccccc4)ncnc32)cc1,/,/,34%[59 µM],54%,128%,48%
COc1ccc(C(C)=O)cc1COC(=O)CNC(=O)c1ccc(Cl)cc1,-1%,12%,50µM*,-2%,28%,-3%
COC(=O)C1=C(C)NC(C)=C(C(=O)OC)C1c1ccc(-c2cccc(Cl)c2Cl)o1,13%,?,-18%[59 µM],-11%,34%,-2%
O=C(CSc1n[nH]c(-c2ccccc2)n1)Nc1ccc(N2CCOCC2)cc1,-3%[11.4 µM],3%,?,-16%,-14%,?
COc1ccc(-c2nc(C)c(C(C)=O)n2O)cc1[N+](=O)[O-],7%,-4%,56µM*,-26%,37%,-16%
CCCCN(CCCC)CCNC(=O)CSCc1ccc(C)cc1,-17%,?,3.5µM*,6.3µM*,-32%,50µM*
O=C(CCSCc1ccc(Cl)cc1)NCc1ccco1,/,1%,-5%[59 µM],-19%,10%,?
COc1cc(OC)cc(C(=O)NC(=S)NNC(=O)Cc2cccs2)c1,37%,-15%,8.9µM*,-16%,17%,22%
Cc1ccc(S(=O)(=O)N2CCC(C(=O)N[C@H](C(=O)NC3CCS(=O)(=O)C3)C(C)C)CC2)cc1 (stereo partly specified),-6%,-3%,-40%[12.7 µM],-4%,52%,-5%
Cc1ccc(S(=O)(=O)c2nc(-c3cccs3)oc2SCC(N)=O)cc1,-9%,-4%,?,-26%,27%,2%
COc1ccc(Cl)cc1NC(=O)Cc1ccc(NC(=O)N2CCCCc3ccccc32)cc1,/,/,6%[59 µM],-12%,23%,-4%
CCCn1c(SCc2nc(-c3ccc(OC)cc3OC)no2)nnc1-c1ccc(Cl)cc1,/,/,-51%[59 µM],-27%,9%,?
CCCCNC(=O)CN1CCN(c2ccc(NC(=O)c3ccc(OC)cc3)cc2C(=O)O)CC1,/,/,-4%[59 µM],?,16%,-3%
C[C@H](NC(N)=O)C(=O)Nc1ccc(N2CCOCC2)c(S(=O)(=O)Nc2ccc(Cl)cc2)c1,1%,/,1µM*,?,?,?
Cc1ccc(CNC(=O)CCCn2c(=O)[nH]c3ccccc3c2=O)cc1,-6%,8%,-7%[59 µM],-22%,44%,5%
Nc1ccc(C(=O)N/N=C/c2cn(Cc3ccccc3F)c3ccccc23)cc1,/,-11%,/,89µM*,9%,35µM*
COC(=O)c1ccc2c(=O)[nH]c(CN3c4ccccc4CC3C)nc2c1 (stereo unspecified),1%,-20%,11µM*,-30%,8%,-29%
CCOc1ccc(NC(=O)Cn2c(C)cc3ccccc3c2=O)cc1,/,/,-1%[59 µM],0%,25%,-1%
COCCN1C(=O)c2[nH]nc(-c3ccccc3O)c2C1c1ccc(OCc2ccccc2)c(OC)c1 (stereo unspecified),/,/,-37%[59 µM],?,9%,?
